The source made the active and inactive calls. How the source made its calls: active means hit-call score of the fitted dose curve at least 0.9, where 1 is the maximum; inactive means score below 0.9.
Assay: Tanguay_ZF_120hpf_MUSC: Oregon State University Tanguay Lab 120 Hour Post-fertilization zebrafish Assay for Muscle Malformation (AID 2284401)
How it was run: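 Dechorionated Tropical 5D wild-type zebrafish embryos exposed statically from 6 to 120 hpf at 28C, one per well, in 0.64% DMSO. Muscle malformation scored present/absent by brightfield microscopy at 120 hpf, fitted against DMSO.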

Compound | outcome
NC(O)(C(F)(F)F)C(F)(F)F | inactive
C=CC(=O)OCC(F)(F)C(F)(F)C(F)(F)COC(=O)C=C | inactive

— PubChem BioAssay (EPA / NIEHS)
